Assay outcomes (PubChem BioAssay)
Most compounds without a hit are left out; they make up all but 1.9% or so of the library.
RXFP1 antag – blocks the human relaxin receptor RXFP1; Q9HBX9; HEK293-RXFP1, relaxin-stimulated cAMP HTRF, 30 min; stronger effect = lower value; activity change, negative = inhibition, % at 57.5 µM; 350,000 tested, 0.59% active; AID 1259400;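 active = activity change of -60% or lower, but not beyond a set lower limit; inconclusive = change between -60% and -40%, or beyond the set limit; inactive = change above -40%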; also: % is scaled to controls: 0 for no effect and ±100 for the full control effect
NPSR antagonist – blocks cAMP signaling of the human neuropeptide S receptor; Q6W5P4; CHO-NPSR cells, cAMP TR-FRET, antagonist mode; Potency, µM (doses to about 38.3 µM), for the others: at the highest dose activity change, negative = inhibition, usual class: inhibitors; 220,000 tested, 1% active; AID 1461; also: potency is read from the fitted curve at half-maximal effect; % is scaled to controls: 0 for no effect and ±100 for the full control effect; nearly all actives have a fitted effect of over 50% in size
Target sequence (Q6W5P4 whole entry, looked up): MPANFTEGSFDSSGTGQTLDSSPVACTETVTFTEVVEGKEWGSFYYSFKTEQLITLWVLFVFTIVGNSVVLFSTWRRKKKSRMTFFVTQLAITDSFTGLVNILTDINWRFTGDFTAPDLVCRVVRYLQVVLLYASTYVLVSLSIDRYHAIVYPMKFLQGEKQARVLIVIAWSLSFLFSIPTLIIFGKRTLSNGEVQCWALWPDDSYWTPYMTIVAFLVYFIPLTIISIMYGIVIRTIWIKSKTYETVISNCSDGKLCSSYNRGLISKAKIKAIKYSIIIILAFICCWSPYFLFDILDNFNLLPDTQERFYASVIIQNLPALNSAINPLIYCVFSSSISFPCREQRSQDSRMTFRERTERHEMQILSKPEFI
RXFP1 agonist – RXFP1 (human) receptor agonism; 370,000 tested, 0.3% active; Q9HBX9; HEK293T-RXFP1 cAMP TR-FRET, 30 min; response scale: percent of porcine relaxin response, buffer zero; Potency, µM (series often up to 57.5 µM), without a hit: top-dose activation, actives largely listed as activators; also: potency is read from the fitted curve at half-maximal effect; % is scaled to controls: 0 for no effect and ±100 for the full control effect; nearly all actives have a fitted effect of over 60% in size
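Agonist response is measured as cAMP accumulation in an RXFP1-transfected HEK293T line under PDE4 inhibition. Values are scaled between buffer-only and 29 nM porcine relaxin, and EC50s come from standard Hill equation fits.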
IL-2 act – activates IL-2 in a cell-based reporter assay; activation, % (series mostly up to about 46 µM); AID 652025; IL-2 activation reporter assay, cell-based qHTS; stimulated with anti-CD3/CD4/CD28 beads; in transgenic mouse T cells; 360,000 tested, 0.065% active; in the data active = activation above about 50%; inconclusive = mostly about 30% to 49%; also: 0% is about no effect
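Unstimulated transgenic mouse T cells; 60-min compound exposure; bead-based TCR/CD4/CD28 stimulation; 18 h culture, 37 degrees C; dual fluorescence (EGFP, DsRed) plate cytometry.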
Giardia killer – kills Giardia lamblia | Giardia lamblia trophozoite viability | activity change, % at 7.66 µM, hits read low | 340,000 tested, 0.15% active; in the data active = activity change below about -80%; inconclusive = between about -30% and that limit;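 also: parasites exposed to compound for two days anaerobically before the ATP read; % is scaled to controls: 0 for no effect and ±100 for the full control effect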
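Media and compound were dispensed first, then trophozoites at 100 cells/well; plates sat 48 hrs at 37 deg C without oxygen before ATP luminescence reagent was added and read after 15-30 min at room temperature.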
BRCA1 expr act – activators of BRCA1 expression | Potency, µM (titrated, usually from 46.1 µM), for inactives: at the top dose activation, usual class: activators | MCF7-BRCA1-FFLuc reporter, luminescence, 48 h; response scale: scaled: vehicle 0%, 10 µM genistein 100% | AID 624202 | 380,000 tested, 1.1% active; also: potency is read from the fitted curve at half-maximal effect; nearly all actives have a fitted effect of over 80% in size
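MCF7-BRCA1-FFLuc, 2000 cells/well; 2 h attach, 37 °C/5% CO2; compound 48 h; luciferase substrate 15 min; luminescence end-point. Norm. to genistein 10 microM max activation and DMSO; concentration-response curves fitted.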
Numbers without * were called inactive; ? = inconclusive; . = no result shown; [ ] = dose if it differs, or a comment. Unless noted, calls follow the shape of the dose curve; as a rule, active = well fitted curve in the direction sought with a large enough effect; inconclusive = small, poorly fitted or top-dose-only effect, or another doubt; inactive = no such curve, though single readings can be large; an effect the other way counts as inactive or inconclusive.

SMILES | RXFP1 antag | NPSR antagonist | RXFP1 agonist | IL-2 act | Giardia killer | BRCA1 expr act
O=C(NC1CCCCCCC1)c1ccc(F)cc1 | 6.7 | . | 1.0% | 0.0 | -11.6 | 2.82µM*
CCCn1nc(NC(=O)c2ccccn2)c2cc3cc(C)ccc3nc21 | -10.0 | 0.6%[46.1 µM] | 1.7% | 2.6 | -20.0 | 11.2µM*
Cc1ccc(N(CC(=O)N2CCN(c3cccc(C)c3C)CC2)S(=O)(=O)c2c(C)nn(C)c2C)cc1 | . | . | -0.3% | . | . | -19.3%
COc1ccc(N2C(=O)CCSC23C(=O)N(Cc2ccc(F)cc2)c2ccccc23)cc1 (configuration not stated) | -82.0* | . | -0.4% | . | . | .
CC1CCc2c(sc3nnn(CC(=O)Nc4ccc(Cl)cc4)c(=O)c23)C1 (configuration not stated) | -6.4 | . | 0.0% | . | . | .
COc1ccc(C(C)=O)cc1Cn1cnc2c(cnn2C)c1=O | 39.4 | 12.0%[7.67 µM] | 12.6µM* | -2.1 | 33.6 | 0.6%
CCOC(=O)CC(=O)Nc1ccc(C(=O)OCC)cc1 | 3.2 | -2.5%[46.1 µM] | 0.0% | -0.6 | 10.3 | 37.5%
CCn1c(CNc2cccc(C(F)(F)F)c2)n[nH]c1=S | -110.3* | 4.7% | -0.8% | -0.3 | -17.6 | -7.6%
O=C(Nc1nnc(C2=COCCO2)o1)c1ccc(Cc2ccccc2)cc1 | -65.1* | 16.9% | 0.0% | -0.4 | 17.5 | -53.6%
Cc1ccc(C(=O)CSc2nnc(-c3ccco3)n2Cc2ccccc2)cc1 | 7.8 | -23.6%[46.1 µM] | 2.2% | -0.8 | -2.4 | 70.4%
O=C(NC1=NCCS1)c1ccc(Cl)cc1 | 4.6 | . | 1.0% | -2.7 | 9.3 | 7.94µM*
COc1ccc(OC)c2c1C(=O)C(Cl)=C(Cl)C2=O | . | 6.31µM* | -2.6% | -3.5 | -14.9 | -85.8%
COCCN=C1NN=C(c2ccc(C)c([N+](=O)[O-])c2)CS1 | -4.1 | 7.7% | 2.1% | -2.4 | -4.5 | 3.16µM*
CNc1nc(-c2ccc3c(c2)CCN3C(=O)CC(C)(C)C)c(C)s1 | 1.8 | -3.3% | -1.8% | 0.9 | 9.2 | 11.2µM*
CC(=O)OCC1OC(n2cc(F)c(=O)[nH]c2=O)C(OC(C)=O)C1OC(C)=O (configuration not stated) | 7.0 | . | . | 0.1 | -1.3 | -1.9%
O=C(Nc1ccc(Br)cc1Cl)c1cnn2c1NC(=C1CC1)C=C2C(F)F | . | . | . | . | . | 3.9%
CNc1ccc(/C=C(\C#N)c2ccccn2)cc1[N+](=O)[O-] | -4.7 | -4.8% | 2.4% | 2.4 | -1.4 | 10µM*
COc1ccc(/C=C2/SC(=S)N(c3ccc(S(=O)(=O)Nc4nccs4)cc3)C2=O)cc1 | -79.6* | -24.4% | 0.0% | -3.5 | -22.2 | -7.9%
O=C(Nc1ccccc1)N1CCc2c([nH]c3ccccc23)C1C(F)(F)F (configuration not stated) | 1.4 | ? | 0.2% | 10.1 | -5.4 | -37.5%
Cc1ccccc1NC(=O)c1ccccc1OCC(=O)Nc1ccc(Br)cc1 | . | . | . | . | . | -41.4%
O=C(NC1CCCC1)c1ccccc1OCc1ccccc1 | -81.8* | -25.5% | -1.6% | 0.3 | 5.3 | -29.5%
O=C(CN1C(=O)/C(=C/c2ccccc2Cl)SC1=S)NC1C=CS(=O)(=O)C1 (configuration not stated) | -60.9* | . | 1.8% | -1.5 | 10.0 | -11.6%
Cc1ccc(C)n1-n1cnc2sc(-c3ccccc3)cc2c1=O | -28.4 | -26.1%[46.1 µM] | 0.9% | -1.9 | -12.9 | -0.9%
CCCn1c(NCc2cccc(OC)c2OC)nc2ccccc21 | -3.1 | -4.1%[46.1 µM] | 0.1% | -0.2 | 17.0 | 45.2%
CNc1ccc(/C=C2\C=Cc3ccccc32)cc1Cl | . | . | . | . | . | 21.2%
SMILES | RXFP1 antag | NPSR antagonist | RXFP1 agonist | IL-2 act | Giardia killer | BRCA1 expr act
O=c1c(S(=O)(=O)c2ccccc2)cn(Cc2ccc(F)cc2)c2cc(N3CCCC3)c(F)cc12 | 8.7 | . | -0.1% | . | . | .
CC(=O)Nc1ccc(/C=C/c2ccncc2)cc1 | . | . | . | . | . | 72.7%
O=S(=O)(c1ccc(F)cc1)N1CCN(c2nc(-c3ccc(F)cc3)nc3cc(Cl)ccc23)CC1 | . | . | . | . | -1.2 | 4.0%
Cc1ccc(N=C2NC(=O)/C(=C/c3cccn3C)S2)cc1C | -31.5 | 14.2% | -0.2% | 3.9 | -21.6 | 1.7%
CCOC(=O)c1ccc(NC(=O)c2nn(C)cc2Br)cc1 | -1.2 | -11.8%[46.1 µM] | 17.0% | -2.7 | -15.3 | 5.01µM*
CNC(=S)Nc1ccc([N+](=O)[O-])cc1C | 16.0 | 11.5% | 2.0% | 0.2 | 15.8 | -14.9%
CC(C)OC(=O)c1ccc(NCc2cc(O)ccc2O)cc1 | -63.5* | . | . | -2.7 | -9.0 | -73.6%
O=C(NC(=O)c1ccc(Cl)cc1)OC1CCCCC1 | -2.2 | 2.2% | -1.0% | -3.3 | 16.2 | 12.6µM*
CCS(=O)(=O)c1oc(-c2ccc(F)cc2)nc1S(=O)(=O)c1ccc(Br)cc1 | -102.3* | . | 1.2% | . | . | .
CCSc1nnc(NC(=O)c2ccccc2C)s1 | -5.0 | -1.9% | 0.6% | -0.7 | 1.0 | 10µM*
